Assay outcomes (PubChem BioAssay)
Sampled rows, rich in hits. Any-hit rate of the full collection: about 3%.
JMJD2E inh: JMJD2E (human) inhibition. B2RXH2. JMJD2E catalytic domain, FDH-coupled NADH fluorescence (FDH is formaldehyde dehydrogenase). Potency, µM (series often up to 57.1 µM), for inactives: top-dose activity change, negative = inhibition, hits mostly inhibitors. actives 1.6% (n = 230,000). AID 2147; active means well fitted inhibition curve with a large enough effect, not every such curve was filed as active; inconclusive means small, poorly fitted or top-dose-only effect, or another doubt; inactive means no such curve, though single readings can be large or run the other way;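 further: potency means the concentration at half of the fitted maximal effect; 0% = wells with enzyme and -100% = buffer wells without enzyme; nearly all actives have a fitted effect of over 50% in size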
Target sequence (B2RXH2 1-337 limits assumed): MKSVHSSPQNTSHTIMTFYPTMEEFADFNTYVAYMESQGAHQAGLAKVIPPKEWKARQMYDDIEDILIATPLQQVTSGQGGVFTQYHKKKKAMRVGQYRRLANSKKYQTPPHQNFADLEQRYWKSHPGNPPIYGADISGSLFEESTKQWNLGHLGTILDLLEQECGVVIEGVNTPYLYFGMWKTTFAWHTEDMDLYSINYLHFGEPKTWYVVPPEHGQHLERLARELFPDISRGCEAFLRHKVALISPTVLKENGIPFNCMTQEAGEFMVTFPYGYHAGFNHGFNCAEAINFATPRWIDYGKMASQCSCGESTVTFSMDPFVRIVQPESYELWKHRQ
Tau FP inhib: tau fibrillization inhibition (FP). K18 P301L tau heparin fibrillization, Alexa594 FP, 6 h. Potency, µM (top dose mostly 57.7 µM), for inactives: at the highest dose activity, negative = inhibition, hits mostly inhibitors. actives 0.39% (n = 280,000); further: potency means the concentration at half of the fitted maximal effect; nearly all actives have a fitted effect of over 55% in size
Target sequence (P10636 561-689 P618L limits assumed): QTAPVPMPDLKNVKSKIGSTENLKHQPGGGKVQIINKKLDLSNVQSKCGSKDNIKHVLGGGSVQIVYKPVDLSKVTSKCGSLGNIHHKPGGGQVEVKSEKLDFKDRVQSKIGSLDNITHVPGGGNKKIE
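FP of Alexa 594-tau after heparin (20 uM) induction. Substrate: human K18 P301L, 15 uM unlabeled, 0.24 uM labeled. Buffer 100 mM sodium acetate pH 7. 6 hr, 37 C.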
Tau fibril ThT: inhibitors of human tau fibril formation, thioflavin T binding; P10636; recombinant tau K18 P301L, heparin-induced fibrillization, ThT fluorescence; Potency, µM (titrated, usually from 57.4 µM), for inactives: at the top dose activity, negative = inhibition, hits mostly inhibitors; actives 2.1% (n = 270,000); further: potency means the concentration at half of the fitted maximal effect; nearly all actives have a fitted effect of over 55% in size
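Recombinant human tau K18 fragment […] carrying P301L, 15 uM unlabeled plus 0.24 uM Alexa 594-labeled, was fibrillized with 20 uM heparin in 100 mM sodium acetate pH 7 for 6 hr at 37 C; 30 uM ThT fluorescence read after 1 hr.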
FBPA coupling cs: inhibits coupling enzyme system, counter-screen for aldolase hits; actives 0.67% (n = 290,000); activity change, negative = inhibition, % at 58.2 µM, hits read low; coupling enzyme system counterscreen, AmpLite Red fluorescence; in the data active means activity change below about -30%
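Counterscreen of the coupled detection system alone, without aldolase: glyceraldehyde-3-phosphate coupling enzymes plus AmpLite Red readout. Compounds at 57.5 uM final, 10 min RT preincubation, 20 min RT reaction, fluorescence 525/598 nm.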
Tau fluor cs: counter-screen for tau fibril formation inhibitors; actives 0.93% (n = 280,000); tau K18 P301L (four-repeat tau fragment) Alexa594 fluorescence, heparin fibrillization; Potency, µM (titrated, usually from 57.7 µM), without a hit: top-dose activity change, negative = decrease; further: potency means the concentration at half of the fitted maximal effect; nearly all actives have a fitted effect of over 55% in size
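Human K18 P301L tau (15 uM unlabeled plus 0.24 uM Alexa 594-labeled, final) in 100 mM sodium acetate pH 7 was mixed with compound and 20 uM heparin and incubated 6 hr at 37 C.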
The depositor's hits bear a star; ? = inconclusive; / = not tested or not shown; ! = not active in a repeat; [ ] = remark or other dose. Unless noted, the call rests on the fitted dose curve; in most records, active means well fitted curve in the direction sought with a large enough effect; inconclusive means small, poorly fitted or top-dose-only effect, or another doubt; inactive means no such curve, though single readings can be large; an effect the other way counts as inactive or inconclusive. Unless noted, on the % scale 0 is the no-effect control and ±100 the full control effect.

SMILES	JMJD2E inh	Tau FP inhib	Tau fibril ThT	FBPA coupling cs	Tau fluor cs
COc1ccc(-c2nc(SCC(=O)Nc3ccc4c(c3)OCCO4)c(-c3ccc(F)cc3)[nH]2)cc1	/	?	-1%	/	8.9µM*[quencher]
COc1ccc(-n2c(C)cc(/C=C3\SC(=S)NC3=O)c2C)cc1	?	-8%	?	1	-27%
O=C(CN1C(=O)C2CC=C(Cl)CC2C1=O)N1CCOCC1 (stereo unspecified)	-1%	3%	2%	-36*	2%
COc1ccc(C(=O)N/N=C/C(C)c2ccccc2)cc1OC (stereo unspecified)	13%	6%	-7%	1	-5%
Oc1c(Br)cc(Br)cc1/C=N/NC(=S)N[C@H]1CC2C=CC1C2 (stereo partly specified)	8.9µM*	?	?	-1	?
COc1ccc(-c2cc3ccccc3[nH]2)cc1	?	?	?	1	?
C=C(C)COc1ccc(-c2[nH]ncc2-c2ccccc2OC)c(O)c1	-9%	-5%	?	-5	16µM*[quencher]
O=[N+]([O-])c1ccc(/C=N/N/C(=N/c2ccccn2)c2ccccn2)cc1	-7%	-6%	?	1	-12%
CC[n+]1c(/C=C/c2c[nH]c3ccccc23)ccc2cc(C)ccc21	-11%	?	2µM*	-4	1.3µM*[fluorescent]
O=C(/C=C/c1ccc2c(c1)OCO2)c1ccco1	-17%	7%	?	4	-1%
Nc1nonc1C(=O)NCCN=Cc1cc(Cc2ccccc2)cc(Br)c1O	1%	?	28µM*	-2	?
Cc1ncc(/C=C2\C(=O)Nc3ccccc32)[nH]1	-9%	1%	16µM*	5	-12%
COc1cc(/C=C2\S/C(=N/S(=O)(=O)Cc3ccccc3)NC2=O)c([N+](=O)[O-])cc1OC	2%	-8%	?	20	-27%
Cc1cc(C)cc(NC(=O)CCN2C(=O)c3ccccc3Sc3ncccc32)c1	/	0%	-9%	/	-8%
COc1ccccc1N1CCN(c2nc(N)c(C#N)c(CC#N)c2C#N)CC1	1%	5%	?	-19	-22%
Cn1nc([N+](=O)[O-])c(C(C#N)c2ccccn2)c(Cl)c1=O (stereo unspecified)	-7%	?	8.9µM*	-15	13µM*[quencher]
CCOc1ccc(C=Nc2cccc3ncccc23)cc1	-4%	5%	-4%	-42*	-5%
COc1ccc(Nc2nc(-c3cccs3)nc3ccccc23)c(OC)c1	?	-6%	?	-2	10µM*[quencher]
CCOC(=O)c1c(/N=C/c2cccc([N+](=O)[O-])c2O)sc2c1CCC2	-13%	-7%	16µM*	-3	-27%
Cc1c(O)ccc(/C(Cc2ccc3ccccc3n2)=N\O)c1O	3%	3%	-12%	4	-23%
CCOC(=O)/C(=N\Nc1ccccc1)c1csc(Nc2ccc(C)cc2)n1	-13%	8%	?	2	7.1µM*[quencher]
O=C(NC1CCCCCCC1)c1ccccc1-c1ccccc1	-1%	-5%	-11%	-36*	-9%
Cc1ccc2cccc(NC(=O)c3ccc(-c4ccc(Br)cc4)o3)c2n1	/	-2%	-11%	/	-12%
Cc1sc2nc3c(SC(C)C(=O)O)cc(C(=O)c4ccccc4O)cn3c(=O)c2c1C (stereo unspecified)	4%	-12%	14µM*	1	-7%
c1ccc(-c2csc(NNC3=NCCCCC3)n2)cc1	-11%	25µM*	25µM*	0	?
SMILES	JMJD2E inh	Tau FP inhib	Tau fibril ThT	FBPA coupling cs	Tau fluor cs
O=C(/C=C/c1ccc2c(c1)OCO2)c1ccccc1	-6%	6%	-9%	0	3%
Cc1ccc2ccc3cc(C(=O)N4CCN(c5ccccc5)CC4)nc3c2[nH]1	/	9%	?	/	-20%
CCCCc1nc2c(c3c1C[C@H](C)OC3)CN(S(=O)(=O)CCCC)CC2	3%[11.4 µM]	-4%[11.6 µM]	-1%[11.5 µM]	-1	-7%[11.6 µM]
O=c1c(O)c(-c2ccc(O)cc2)oc2cc(O)ccc12	?	3%	?	-3	?
C=CCn1c(SCC(=O)c2ccc(O)c(O)c2)nnc1-c1ccccc1OC	10µM*	4%	?	1	-14%
O=C(Nc1ccc(C(F)(F)F)cc1)C1CCCN(c2cnccn2)C1 (stereo unspecified)	/	2%	1%	/	-15%
CSc1ccc(Nc2nn(-c3ccc(OC(F)(F)F)cc3)nc2C(C)=O)cc1	/	-12%	-8%	/	-6%
COc1ccc(/C=N/N=C2/CC(C)(C)Cc3n[nH]c(=O)cc32)cc1	32µM*	0%	?	-18	0%
O=C1C2=C(Nc3ccccc3SC2c2ccccc2C(F)(F)F)c2ccccc21 (stereo unspecified)	/	13µM*	?	/	?
CN1C2C=C3C(C#N)=C(N)C(C#N)(C#N)[C@@H](c4cccs4)C3C1CC2 (stereo partly specified)	?	?	20µM*	-20	-14%
CC1CCCC(C)N1C(=O)Cn1cc(/C=C2/C(=O)Nc3ccccc32)c2ccccc21 (stereo unspecified)	3%	14%	14µM*	-5	?
COc1cc(O)c2c(c1)C(=O)c1cc(C)cc(O)c1C2=O	?	-4%	?	0	-17%
COC(=O)c1sc2nc(C)c([N+](=O)[O-])c(C)c2c1N	8%	-3%	3.2µM*	1	-25%
O=C(N/N=C/c1cn(-c2ccccc2)nc1-c1cc2ccccc2o1)c1c[nH]c2ccccc12	5%	14µM*	3%	-1	?
O=C(NC(=S)Nc1ccccc1)c1ccc(Br)o1	-2%	-5%	-7%	-1	-8%
COc1ccc(Cn2c(O)c(C=Nc3ccccc3)c3ccccc3c2=O)cc1	?	?	-3%	-3	?
CN1C(=O)/C(=C/c2ccc(OCc3ccc(F)cc3)cc2)N(C)C1=S	/	/	/	-3	/
O=C(NCC(c1ccco1)S(=O)(=O)c1cccs1)c1ccccc1 (stereo unspecified)	/	-7%	-6%	/	-7%
CSCC[C@H](NC(=O)[C@H](CCCNC(=N)N)NC(=O)[C@H](Cc1ccc(O)cc1)NC(=O)[C@@H]1CCCN1C(=O)CNC(=O)[C@H](CCC(=O)O)NC(=O)[C@H](CC(=O)O)NC(=O)[C@H](CCCCN)NC(=O)[C@H](CCCCN)NC(=O)[C@H](CCC(=O)O)NC(=O)[C@H](C)N)C(=O)N[C@@H](CCC(=O)O)C(=O)N[C@@H](Cc1cnc[nH]1)C(=O)N[C@@H](Cc1ccccc1)C(=O)N[C@@H](CCCNC(=N)N)C(=O)N[C@@H](Cc1c[nH]c2ccccc12)C(=O)NCC(=O)N[C@@H](CO)C(=O)N1CCC[C@H]1C(=O)N1CCC[C@H]1C(=O)N[C@@H](CCCCN)C(=O)N[C@@H](CC(=O)O)C(=O)O	/	/	/	2	/
O=C(/C=C1\C(=O)Nc2ccccc21)/C=C1\C(=O)Nc2ccccc21	?	?	28µM*	-9	-25%
Cc1ccc(C(=O)CNc2cccc([N+](=O)[O-])c2)cc1	-16%	-1%	?	1	-11%
